The values that follow come from ChEMBL document CHEMBL3988442, “University of Dundee, Small-Polar-MMV Screening Library” (2021).

The species entered for the first assay is Homo sapiens. Briefly: To identify inhibition of the IFN signalling (Jak-Stat) pathway via expression of an eGFP reporter gene under the control of an IFN-stimulated response element (ISRE) containing MxA promoter. Type of assay: functional. Further details: scale not given: direction of the effect not stated beside the values. To be noted: 30 µM. Background: In a reporter assay the amount or activity of a reporter protein is the signal.
Turning to `CCN(CC)C(=O)c1ccn(COc2cc(C)cc(C)c2)n1`, the Percent Effect is 41.2%.
Consider `Cc1cc(C(=O)N2C[C@@H]3COC[C@]3(c3nnc(C4CC4)o3)C2)on1`, for which the Percent Effect was -5.46%.
Take `COC(=O)c1ccc(N2CCN(CCN3CCOCC3)C(C)C2)cc1` (stereo not drawn): the Percent Effect is -10.7%.
With `Cc1ccc(N2CCCC(NCc3cscn3)C2)nn1` (stereo not drawn), the Percent Effect was 3.87%.
Regarding `Cc1noc2ncc(C(=O)N(CC3CCOC3)C3CC3)cc12` (stereo not drawn), the Percent Effect came to 24.4%.
For `Cc1cnn(CC2CCCN2c2nn3cc(C)nc3s2)c1` (stereo not drawn), the Percent Effect worked out at 8.17%.
With `CCC(NC(=O)C1CCN(S(C)(=O)=O)CC1)c1ccc(OC)c(C)c1` (stereo not drawn), the Percent Effect is -3.86%.
For `CNC(=O)[C@@]12CCC3(CCN(S(C)(=O)=O)CC3)[C@@H]1CN(S(C)(=O)=O)C2`, the Percent Effect was 9.73%.
In the case of `Cc1ccc(C(=O)N2CCN(CCCSCC#N)CC2)o1`, the Percent Effect worked out at 18.1%.
Take `CC(=O)N(Cc1ncc(C)o1)C1CCN(CCNC2CCCCC2)C1` (stereo not drawn): the Percent Effect worked out at 18.4%.
`Cc1cnc(CN(C)CC2CCCN2c2cccnn2)cn1` (stereo not drawn): the Percent Effect amounted to 4.87%.
On to `Cc1cnn(CC2CCCN2C(=O)c2cnc3n[nH]c(C)c3c2)c1` (stereo not drawn), for which the Percent Effect is 2.33%.
Regarding `CC(=O)c1cccc(S(=O)(=O)N2CSCC2C(=O)NCC(F)(F)F)c1` (stereo not drawn), the Percent Effect stood at 2.46%.
`CCCN(Cc1ccccc1)Cn1nc(C)c2c(C)onc2c1=O`: the Percent Effect is 8.04%.
For `CN1CCCC(Cc2ccnc3ccncc23)CC1` (stereo not drawn), the Percent Effect worked out at 3.76%.
In the case of `N#Cc1ccccc1CN1C[C@@H]2CC[C@H](C1)N(Cc1cscn1)C2=O`, the Percent Effect is -7.44%.
Same read-out and setting: the figure for `CSc1ncc(C(=O)N2C[C@H]3CC[C@@H]2CN(Cc2ccccc2)C3)cn1` is 4.63%.
On to `N#CCSCCCN1CCCN(C(=O)c2ccccc2)CC1`, for which the Percent Effect stood at 14.4%.
Regarding `Cc1nn(C)c(N2CCOCC2)c1CNC(C)c1ccco1` (stereo not drawn), the Percent Effect is -7.48%.
Still for that read-out and setting: the figure for `COc1cc(CNc2cnn(C)c2)cc2c1OCCO2` is -1.15%; for `CCOCC1CN(S(C)(=O)=O)Cc2ncn(CC3CC3)c21` (stereo not drawn) it is -4.29%.
As to `COc1ccc(C(=O)Nc2cnn(CC(=O)NC3CCCC3)c2)c(O)c1`, the Percent Effect is -10.3%.
Turning to `COCC(=O)N1CCCC1c1ccnc(Nc2cnccn2)n1` (stereo not drawn), the Percent Effect is -10.9%.
As for `Cn1cnc2c1CCN(CCCOc1ccc(C#N)cc1)C2`, the Percent Effect is 20.4%.
Still for that read-out and setting: the figure for `COCCN1CCC(NCc2cccc(F)c2)C1` (stereo not drawn) is 32.2%; for `Cc1nc(CCN(C)C(=O)C2COc3ccccc3C2)no1` (stereo not drawn) it is -0.00401%.
In the case of `COCC1CC2(CCN(C(=O)c3cccc(C)c3)CC2)CO1` (stereo not drawn), the Percent Effect was -8.87%.
For the molecule `CC(C)CC(=O)N1CCCn2cnc(CN3CCCC3=O)c2C1`, the Percent Effect is -1.05%.
As to `Cc1nc(C)n(CC2CCCN(Cc3nc(C4CC4)no3)C2)n1` (stereo not drawn), the Percent Effect was 2.75%.
Take `COc1cccc([C@@H]2CN(C(=O)c3ccc(C)cc3O)C[C@H]2C(=O)O)c1`: the Percent Effect was determined as 1.8%.
Take `Nc1nc(CN2CCCC(Cn3cncn3)C2)nc2ccccc12` (stereo not drawn): the Percent Effect stood at 3.26%.
On to `O=C1C(NS(=O)(=O)c2cc(F)cc(F)c2)CCN1Cc1ccccc1` (stereo not drawn), for which the Percent Effect is 0.58%.
For the molecule `CCCc1nc(N2Cc3cnn(Cc4ccc(F)cc4)c3C2)no1`, the Percent Effect was determined as 19.7%.
In the case of `COc1cc(N2C[C@H]3OCC[C@H]3[C@H](C(=O)NC3CC3)C2)ncn1`, the Percent Effect came out at 0.456%.
On the same count and under the same terms, the figure for `CCN(Cc1cccc(Cl)c1)Cc1nc2c(cnn2C)c(=O)[nH]1` is -5.75%.
Same read-out and setting: the result for `CC(C)c1ccc(OCn2ccc(C(=O)N3CCCC3)n2)cc1` reads 52.2%; that for `CCc1cc(NC2CCN(S(C)(=O)=O)CC2)n2nc(C)c(C)c2n1`, 5.75%.
Turning to `COc1c(CNCC(c2cccc(F)c2)N(C)C)c(C(C)C)nn1C` (stereo not drawn), the Percent Effect was 5.62%.
Turning to `Cc1ccccc1C(=O)NCc1ccc(N2CCNC(=O)C2)c(F)c1`, the Percent Effect is -16.3%.

The next assay deals with T1, Tyrosyl-tRNA synthetase, putative (Trypanosoma cruzi (strain CL Brener)) (UniProt Q4DSP6).
T1 sequence (whole entry): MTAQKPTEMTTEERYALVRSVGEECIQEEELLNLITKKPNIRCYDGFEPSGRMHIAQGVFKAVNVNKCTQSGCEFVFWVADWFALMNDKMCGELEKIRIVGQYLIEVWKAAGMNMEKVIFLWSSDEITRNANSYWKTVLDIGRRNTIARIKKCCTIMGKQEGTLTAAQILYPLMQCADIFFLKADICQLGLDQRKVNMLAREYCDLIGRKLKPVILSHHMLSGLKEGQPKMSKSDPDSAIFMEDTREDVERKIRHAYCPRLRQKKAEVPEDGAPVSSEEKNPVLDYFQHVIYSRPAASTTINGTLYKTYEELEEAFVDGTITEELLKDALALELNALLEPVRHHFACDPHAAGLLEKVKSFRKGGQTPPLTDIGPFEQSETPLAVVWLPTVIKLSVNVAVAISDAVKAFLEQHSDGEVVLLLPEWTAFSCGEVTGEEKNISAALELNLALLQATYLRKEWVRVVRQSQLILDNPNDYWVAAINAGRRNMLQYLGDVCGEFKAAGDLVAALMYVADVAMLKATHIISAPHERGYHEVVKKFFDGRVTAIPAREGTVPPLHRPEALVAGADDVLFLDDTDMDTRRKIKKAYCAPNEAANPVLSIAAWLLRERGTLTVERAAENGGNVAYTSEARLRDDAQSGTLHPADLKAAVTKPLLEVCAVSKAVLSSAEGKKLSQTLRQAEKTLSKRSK
The experiment in a line: Trypanosoma cruzi tyrosyl tRNA synthetase (TcYRS) _High Tyrosine SOP. Format: functional. Also noted: scale not given: in the data most compounds retested in dose-response had high values. To be noted: 30 µM.
On to `CCN(CC)C(=O)c1ccn(COc2cc(C)cc(C)c2)n1`, for which the Percent Effect is 4.23%.
`Cc1cc(C(=O)N2C[C@@H]3COC[C@]3(c3nnc(C4CC4)o3)C2)on1`: the Percent Effect is -5.21%.
As to `COC(=O)c1ccc(N2CCN(CCN3CCOCC3)C(C)C2)cc1` (stereo not drawn), the Percent Effect worked out at 7.39%.
Still for that read-out and setting: the figure for `Cc1ccc(N2CCCC(NCc3cscn3)C2)nn1` (stereo not drawn) is 12.3%; for `Cc1noc2ncc(C(=O)N(CC3CCOC3)C3CC3)cc12` (stereo not drawn) it is 0.49%.
Still for that read-out and setting: the result for `Cc1cnn(CC2CCCN2c2nn3cc(C)nc3s2)c1` (stereo not drawn) reads -2.08%; that for `CCC(NC(=O)C1CCN(S(C)(=O)=O)CC1)c1ccc(OC)c(C)c1` (stereo not drawn), 2.15%; that for `CNC(=O)[C@@]12CCC3(CCN(S(C)(=O)=O)CC3)[C@@H]1CN(S(C)(=O)=O)C2`, 1.07%.
Take `Cc1ccc(C(=O)N2CCN(CCCSCC#N)CC2)o1`: the Percent Effect is 4.17%.
Regarding `CC(=O)N(Cc1ncc(C)o1)C1CCN(CCNC2CCCCC2)C1` (stereo not drawn), the Percent Effect is -2.15%.
With `Cc1cnc(CN(C)CC2CCCN2c2cccnn2)cn1` (stereo not drawn), the Percent Effect is 6.67%.
On to `Cc1cnn(CC2CCCN2C(=O)c2cnc3n[nH]c(C)c3c2)c1` (stereo not drawn), for which the Percent Effect was 3.12%.
On to `CC(=O)c1cccc(S(=O)(=O)N2CSCC2C(=O)NCC(F)(F)F)c1` (stereo not drawn), for which the Percent Effect came out at 9.38%.
The same measure, in the same setting: the figure for `CCCN(Cc1ccccc1)Cn1nc(C)c2c(C)onc2c1=O` is 5.42%; for `CN1CCCC(Cc2ccnc3ccncc23)CC1` (stereo not drawn) it is 2.15%; for `N#Cc1ccccc1CN1C[C@@H]2CC[C@H](C1)N(Cc1cscn1)C2=O` it is 3.7%.
On to `CSc1ncc(C(=O)N2C[C@H]3CC[C@@H]2CN(Cc2ccccc2)C3)cn1`, for which the Percent Effect amounted to 6.45%.
Same read-out and setting: the result for `N#CCSCCCN1CCCN(C(=O)c2ccccc2)CC1` reads 1.04%; that for `Cc1nn(C)c(N2CCOCC2)c1CNC(C)c1ccco1` (stereo not drawn), 3.16%.
On to `COc1cc(CNc2cnn(C)c2)cc2c1OCCO2`, for which the Percent Effect was -13.2%.
On to `CCOCC1CN(S(C)(=O)=O)Cc2ncn(CC3CC3)c21` (stereo not drawn), for which the Percent Effect was 6.45%.
`COc1ccc(C(=O)Nc2cnn(CC(=O)NC3CCCC3)c2)c(O)c1`: the Percent Effect came out at 11.5%.
As to `COCC(=O)N1CCCC1c1ccnc(Nc2cnccn2)n1` (stereo not drawn), the Percent Effect came out at 12.9%.
As to `Cn1cnc2c1CCN(CCCOc1ccc(C#N)cc1)C2`, the Percent Effect was -0.493%.
As for `COCCN1CCC(NCc2cccc(F)c2)C1` (stereo not drawn), the Percent Effect was determined as 5.83%.
In the case of `Cc1nc(CCN(C)C(=O)C2COc3ccccc3C2)no1` (stereo not drawn), the Percent Effect came to 5.38%.
Turning to `COCC1CC2(CCN(C(=O)c3cccc(C)c3)CC2)CO1` (stereo not drawn), the Percent Effect is -3.17%.
Regarding `CC(C)CC(=O)N1CCCn2cnc(CN3CCCC3=O)c2C1`, the Percent Effect stood at 2.15%.
For the molecule `Cc1nc(C)n(CC2CCCN(Cc3nc(C4CC4)no3)C2)n1` (stereo not drawn), the Percent Effect was 8.37%.
On the same count and under the same terms, the figure for `COc1cccc([C@@H]2CN(C(=O)c3ccc(C)cc3O)C[C@H]2C(=O)O)c1` is 3.23%; for `Nc1nc(CN2CCCC(Cn3cncn3)C2)nc2ccccc12` (stereo not drawn) it is 4.95%; for `O=C1C(NS(=O)(=O)c2cc(F)cc(F)c2)CCN1Cc1ccccc1` (stereo not drawn) it is 6.4%.
In the case of `CCCc1nc(N2Cc3cnn(Cc4ccc(F)cc4)c3C2)no1`, the Percent Effect is 4.92%.
On the same count and under the same terms, the figure for `COc1cc(N2C[C@H]3OCC[C@H]3[C@H](C(=O)NC3CC3)C2)ncn1` is 9.38%; for `CCN(Cc1cccc(Cl)c1)Cc1nc2c(cnn2C)c(=O)[nH]1` it is 3.81%; for `CC(C)c1ccc(OCn2ccc(C(=O)N3CCCC3)n2)cc1` it is 3.23%.
Turning to `CCc1cc(NC2CCN(S(C)(=O)=O)CC2)n2nc(C)c(C)c2n1`, the Percent Effect is -10.5%.
Consider `COc1c(CNCC(c2cccc(F)c2)N(C)C)c(C(C)C)nn1C` (stereo not drawn), for which the Percent Effect is 0%.
As to `Cc1ccccc1C(=O)NCc1ccc(N2CCNC(=O)C2)c(F)c1`, the Percent Effect was found to be 4.76%.
